For assay [1], the target named is Voltage-gated inwardly rectifying potassium channel KCNH2 (Homo sapiens) (UniProt Q12809). The assay is described as follows: qHTS Assay for Small Molecule Inhibitors of the Human hERG Channel Activity (AID 588834).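 Also: lower thallium flux fluorescence means stronger hERG block; nearly all actives have a fitted effect of over 50% in size.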 Also: potency is read from the fitted curve at half-maximal effect. The essentials: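 hERG-BacMam U2OS, 2000 cells/well; 0.7X FluxOR loading 1 hr RT dark; cpd ~10 min 37 °C; stim buffer; FDSS fluorescence 2 min @ 1 s; AC50 Hill fit.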
Voltage-gated inwardly rectifying potassium channel KCNH2 (Homo sapiens), sequence (Q12809 whole entry, looked up): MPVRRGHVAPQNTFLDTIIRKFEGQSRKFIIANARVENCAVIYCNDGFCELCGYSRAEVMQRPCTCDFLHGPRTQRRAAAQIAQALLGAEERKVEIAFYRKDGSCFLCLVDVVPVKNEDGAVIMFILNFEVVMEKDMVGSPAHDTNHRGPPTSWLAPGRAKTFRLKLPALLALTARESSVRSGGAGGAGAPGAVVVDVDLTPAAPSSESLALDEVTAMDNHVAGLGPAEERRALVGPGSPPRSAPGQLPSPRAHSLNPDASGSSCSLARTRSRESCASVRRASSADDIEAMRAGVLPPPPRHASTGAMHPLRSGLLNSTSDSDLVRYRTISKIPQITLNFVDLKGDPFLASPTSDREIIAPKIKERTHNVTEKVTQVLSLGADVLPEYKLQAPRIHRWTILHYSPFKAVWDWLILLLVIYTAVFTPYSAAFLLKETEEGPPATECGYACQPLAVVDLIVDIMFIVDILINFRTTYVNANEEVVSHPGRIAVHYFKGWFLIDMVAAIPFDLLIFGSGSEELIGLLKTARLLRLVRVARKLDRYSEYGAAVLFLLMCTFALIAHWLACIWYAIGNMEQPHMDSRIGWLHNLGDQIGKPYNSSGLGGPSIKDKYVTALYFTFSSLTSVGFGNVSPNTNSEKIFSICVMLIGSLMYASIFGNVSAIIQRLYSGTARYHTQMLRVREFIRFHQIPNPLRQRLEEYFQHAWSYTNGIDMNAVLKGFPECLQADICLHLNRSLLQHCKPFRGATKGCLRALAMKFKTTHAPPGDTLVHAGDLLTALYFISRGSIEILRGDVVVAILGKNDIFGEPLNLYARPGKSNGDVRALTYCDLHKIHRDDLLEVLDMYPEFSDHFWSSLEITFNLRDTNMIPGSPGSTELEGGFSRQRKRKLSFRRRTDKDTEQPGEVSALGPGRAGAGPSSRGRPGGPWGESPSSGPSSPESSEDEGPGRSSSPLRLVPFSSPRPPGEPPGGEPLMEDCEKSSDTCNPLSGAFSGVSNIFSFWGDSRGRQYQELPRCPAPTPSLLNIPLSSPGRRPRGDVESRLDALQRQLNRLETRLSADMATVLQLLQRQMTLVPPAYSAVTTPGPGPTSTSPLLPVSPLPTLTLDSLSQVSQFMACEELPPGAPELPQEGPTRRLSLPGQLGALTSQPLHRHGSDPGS
(qHTS replaces the single test concentration by a dilution series.)

Assay [2] deals with Luciferin 4-monooxygenase (Photinus pyralis) (UniProt P08659). The assay is described as follows: Biochemical firefly luciferase enzyme assay for NPC (AID 624030).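 Also: purified P. pyralis luciferase at 10 nM with luciferin and ATP substrate; 0% = DMSO and -100% = full luciferase inhibition by PTC124 control; nearly all actives have a fitted effect of over 70% in size.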 In outline: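 Counter-screen for direct inhibition of the luciferase enzyme by approved-drug library compounds, run at 10 nM enzyme in 50 mM Tris acetate (final). Luminescence was read within 5 min of enzyme-buffer addition and normalized to PTC124 versus DMSO (0%).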
Luciferin 4-monooxygenase (Photinus pyralis), sequence (P08659 whole entry, looked up): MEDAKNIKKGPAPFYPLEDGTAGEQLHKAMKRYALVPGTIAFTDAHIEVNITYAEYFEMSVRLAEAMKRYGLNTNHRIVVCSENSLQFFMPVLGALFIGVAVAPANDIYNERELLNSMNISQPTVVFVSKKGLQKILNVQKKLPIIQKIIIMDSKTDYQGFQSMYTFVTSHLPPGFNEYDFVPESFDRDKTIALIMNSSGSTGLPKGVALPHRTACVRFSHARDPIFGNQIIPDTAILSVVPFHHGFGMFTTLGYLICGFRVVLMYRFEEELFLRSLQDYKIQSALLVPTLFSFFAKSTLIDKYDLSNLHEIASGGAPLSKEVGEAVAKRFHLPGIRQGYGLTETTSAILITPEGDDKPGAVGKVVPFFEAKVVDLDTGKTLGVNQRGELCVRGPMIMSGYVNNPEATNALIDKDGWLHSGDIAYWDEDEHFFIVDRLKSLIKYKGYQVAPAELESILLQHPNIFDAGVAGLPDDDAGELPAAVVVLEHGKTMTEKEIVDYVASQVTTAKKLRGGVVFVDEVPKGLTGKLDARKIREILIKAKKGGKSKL

Assay [3] can be described thus: S16 Schwann cell viability assay (CellTiter-Glo assay) (AID 624031).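 Also: cellular ATP luminescence as a viability measure; plate controls were DMSO-treated cells for no effect and cell-free wells for full effect; nearly all actives have a fitted effect of over 70% in size.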 The essentials: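 Native S16 Schwann cells (rat), serum-containing medium, overnight attachment then 24 h drug exposure at 37 °C/5% CO2. CellTiter-Glo ATP signal; normalized to cell-free and vehicle wells.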
Assay [4] in a line: S16 Schwann cell PMP22 intronic element beta-lactamase assay (AID 624044; calls by dose curve;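 also: 0% = DMSO and -100% = potassium clavulanate positive control; nearly all actives have a fitted effect of over 15% in size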). The following applies: S16 rat Schwann cells, PMP22 element beta-lactamase FRET, 24 h; ratio activity, negative = inhibition: at 38.3 µM (top of the series) unless noted. In outline:
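Rat S16 Schwann cells with beta-Lac driven by a PMP22 intronic element, compound-treated 24 h at 37 °C. LiveBLAzer FRET B/G read: 460 nm normalized to potassium clavulanate vs DMSO; 535 nm FRET as viability; concentration-effect curves classified.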

Assay [5] is described as follows: S16 Schwann cell PMP22 intronic element firefly luciferase assay (AID 624032). Also: nearly all actives have a fitted effect of over 30% in size. Also: potency is read from the fitted curve at half-maximal effect. In outline:
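Rat S16 Schwann cells stably carrying a PMP22 intronic element-driven Fluc reporter were seeded overnight, then exposed to compounds for 24 h at 37 °C. Luminescence was normalized to PTC124 (positive control) and DMSO (0% activity).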

Results on 27 compounds are retold here after PubChem BioAssay (NCATS).

Values joined by “and” are separate entries in the source; they are usually repeats but may differ in a detail not shown here. Identical values can stand only once. Records with an inconclusive call do not appear. A number with no mark means an inactive call. Active and inactive are the calls of the source. Unless noted, calls follow the shape of the dose curve; as a rule, active = well fitted curve in the direction sought with a large enough effect; inconclusive = small, poorly fitted or top-dose-only effect, or another doubt; inactive = no such curve, though single readings can be large; an effect the other way counts as inactive or inconclusive.

`NC(=O)Oc1ccc(Cc2ccccc2)cc1`: the Potency result in assay [1], in assay [2] and in assay [3] was “inactive” in each case. Further, in assay [4], the ratio activity, negative = inhibition was -0.76%.
On to `CCc1ncnc2cc(OC)c(OC)cc12`, for which the Potency result in assay [1], in assay [3] and in assay [5] was “inactive” each time. In assay [4], the ratio activity, negative = inhibition was -3.22%.
Consider `CCCCCCOC(=O)c1cccnc1`, for which the Potency result in assay [1], in assay [3] and in assay [5] was “inactive” in each case. For the same compound, the ratio activity, negative = inhibition in assay [4] was 2.38%.
For `O=C(c1cc2ccccc2o1)N1CCN(Cc2ccccc2)CC1`, the Potency entry in assay [1], in assay [3] and in assay [5] was “inactive” throughout. Also, in assay [4], the ratio activity, negative = inhibition was 2.34%.
Turning to `Cc1cc(-c2ccc(N=Nc3ccc4c(S(=O)(=O)O)cc(S(=O)(=O)O)c(N)c4c3O)c(C)c2)ccc1N=Nc1ccc2c(S(=O)(=O)O)cc(S(=O)(=O)O)c(N)c2c1O`, the Potency result in assay [1] and in assay [3] was “inactive” in each case. In assay [5], the Potency was 8.09 µM (active).
On to `c1ccc2c(c1)Sc1ccccc1N2CCN1CCCC1`, for which, in assay [1], the Potency was 15.8 µM (active). The Potency result in assay [2] was “inactive”. Besides, in assay [4], the ratio activity, negative = inhibition was -1.68%.
Turning to `NCC[C@H](O)C(=O)N[C@@H]1C[C@H](N)[C@@H](O[C@H]2O[C@H](CN)[C@@H](O)[C@H](O)[C@H]2O)[C@H](O)[C@H]1O[C@H]1O[C@H](CO)[C@@H](O)[C@H](N)[C@H]1O`, the Potency result in assay [1], in assay [2] and in assay [3] was “inactive” each time. Besides, the ratio activity, negative = inhibition in assay [4] was -4.63%.
`C=C1C(CCl)(CCl)C2(Cl)C(Cl)C(Cl)C1(Cl)C2(Cl)Cl` (stereo not given): the Potency in assay [1] is 28.2 µM (active) and 15.8 µM (active); in assay [5], 36.1 µM (active). In addition, the Potency entry in assay [2] is “inactive”. The ratio activity, negative = inhibition in assay [4] was -26.3%.
Regarding `C[C@H](CCCC(C)(C)O)[C@H]1CC[C@H]2[C@@H]3CC=C4C[C@@H](O)CC[C@]4(C)[C@H]3CC[C@]12C`, the Potency entry in assay [1], in assay [2] and in assay [5] was “inactive” each time.
Consider `CC(C)(C)CC(C)(C)c1ccc(OCCO)cc1`, for which the Potency entry in assay [1] and in assay [3] was “inactive” each time. Also, in assay [4], the ratio activity, negative = inhibition was -12.4%.
As to `CC1CCC(NC(=O)N(CCCl)N=O)CC1` (stereo not given), the Potency result in assay [1], in assay [3] and in assay [5] was “inactive” each time. Further, the ratio activity, negative = inhibition in assay [4] is 2.89%.
Consider `CC(C)[C@H](N)C(=O)OCC(CO)OCn1cnc2c(=O)[nH]c(N)nc21` (stereo not given in full), for which the Potency entry in assay [2], in assay [3] and in assay [5] was “inactive” throughout. The ratio activity, negative = inhibition in assay [4] was 0.697%.
On to `CN(C)C=Nc1c(I)cc(I)c(CCC(=O)O)c1I`, for which the Potency result in assay [1], in assay [3] and in assay [5] was “inactive” in each case. In assay [4], the ratio activity, negative = inhibition was 2.26%.
Turning to `CC(CCc1ccc(O)cc1)NCC(O)c1ccc(O)cc1` (stereo not given), the figures for the Potency in assay [1] and in assay [5] were 1.78 µM (active) and 2.03 µM (active), respectively. The Potency entry in assay [3] was “inactive”. In addition, the ratio activity, negative = inhibition in assay [4] is -5.84%.
Turning to `COc1cc(NCCCC(C)N)c2ncccc2c1` (stereo not given), the Potency entry in assay [1] is “inactive”. Moreover, the Potency in assay [5] is 6.42 µM (active).
In the case of `CCOc1cc(-c2nccc3cc(OC)c(OC)cc23)cc(OCC)c1OCC`, the Potency result in assay [1] is “inactive”. Further, the ratio activity, negative = inhibition in assay [4] was -11.1%.
Turning to `CC1CCCCN1CCCOC(=O)c1ccccc1` (stereo not given), the Potency entry in assay [2], in assay [3] and in assay [5] was “inactive” in each case.
Consider `CC(=O)Oc1cccc(C(=O)O)c1OC(C)=O`, for which the Potency entry in assay [1] was “inactive”. The ratio activity, negative = inhibition in assay [4] is 10.8%.
Regarding `CCC(Cc1c(I)cc(I)c(O)c1I)C(=O)O` (stereo not given), the Potency result in assay [1], in assay [3] and in assay [5] was “inactive” throughout. In assay [4], the ratio activity, negative = inhibition is 3.55%.
Turning to `CCCCCCCCCCCCCCCCCC(=O)OCC(C)O` (stereo not given), the Potency entry in assay [1] and in assay [5] was “inactive” throughout. In addition, the ratio activity, negative = inhibition in assay [4] was -0.254%.
Take `FC(F)(F)C(F)(F)C(F)(F)C(F)(F)C(F)(F)F`: the Potency result in assay [1], in assay [3] and in assay [5] was “inactive” throughout. Moreover, the ratio activity, negative = inhibition in assay [4] was 0%.
Take `COc1ccc2nc(NC(=O)Nc3ccccc3)sc2c1`: the Potency result in assay [1], in assay [3] and in assay [5] was “inactive” throughout. Further, in assay [4], the ratio activity, negative = inhibition is -14.6%.
In the case of `CCN(CC)C(=O)c1cccnc1`, the Potency result in assay [1], in assay [3] and in assay [5] was “inactive” in each case. In addition, the ratio activity, negative = inhibition in assay [4] is 2.08%.
On to `CC(C)(Oc1ccc(C2CCCc3ccccc32)cc1)C(=O)O` (stereo not given), for which the Potency result in assay [1] and in assay [5] was “inactive” throughout. Also, the ratio activity, negative = inhibition in assay [4] was -0.979%.
For the compound `CC(C)[C@@H](N)C(=O)O`, the Potency result in assay [1], in assay [3] and in assay [5] was “inactive” each time. Besides, in assay [4], the ratio activity, negative = inhibition was 0.806%.
`CCCOc1cc(N)ccc1C(=O)OCCN(CC)CC`: the Potency entry in assay [1], in assay [3] and in assay [5] was “inactive” each time. Besides, the ratio activity, negative = inhibition in assay [4] was 1.14% [at 17.1 µM].
On to `Cn1c(=O)c2c(ncn2CCOC(=O)C(C)(C)Oc2ccc(Cl)cc2)n(C)c1=O`, for which the Potency result in assay [1] and in assay [3] was “inactive” throughout. In addition, in assay [5], the Potency is 32.2 µM (active). The ratio activity, negative = inhibition in assay [4] is -5.21%.
